In PubChem BioAssay AID1159580 (chemical genetic matrix, 2015):
Values joined by “and” are separate entries in the source; they are usually repeats but may differ in a detail not shown here. Identical values can stand only once. The campaign covered roughly 5,500 compounds. About 2,000 (36%) were called active. Not shown: some 18% with an inconclusive outcome. No stated cut-off is given here; in the data, active means normalized growth mostly below about 0.91 (no sharp cut-off); inconclusive means no clear call, values can overlap the other calls; inactive means mostly above about 0.92. The list shows a part of the results.

Test: chemical genetic growth profiling, strain panel (AID 1159580);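 further: tested at 20 µM; growth read once vehicle control cultures reached saturation at 30 °C; 1 = growth at the plate median or of vehicle wells; lower values mean less growth of the strain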
Settings: S. cerevisiae deletion strains, growth OD

Measured: normalized growth

CC(C)=CCC/C(C)=C/CO
inactive: locus YAL013W, strain DEP1, active compounds read low 1.01 | locus YAL021C, strain ccr4, active compounds read low 1.02 | locus YAL026C, strain drs2, active compounds read low 0.98 | locus YAL030W, strain snc1, active compounds read low 0.995 | locus YBL061C, strain skt5, active compounds read low 0.986 | locus YBR009C, strain hhf1, active compounds read low 1.01 | locus YBR021W, strain FUR4, active compounds read low 1 | locus YBR023C, strain chs3, active compounds read low 1 | locus YBR171W, strain sec66, active compounds read low 0.973 | locus YBR229C, strain ROT2, active compounds read low 1.02 | locus YBR231C, strain swc5, active compounds read low 1.02 | locus YBR279W, strain paf1, active compounds read low 1.01 | locus YCL011C, strain gbp2, active compounds read low 0.972 | locus YCL016C, strain dcc1, active compounds read low 1.02 | locus YCL029C, strain bik1, active compounds read low 0.988 | locus YCL069W, strain vba3, active compounds read low 0.986 | locus YCR088W, strain abp1, active compounds read low 0.976 | locus YDL005C, strain med2, active compounds read low 0.979 | locus YDL035C, strain GPR1, active compounds read low 1.01 | locus YDL040C, strain nat1, active compounds read low 0.977 | locus YDL074C, strain BRE1, active compounds read low 0.994 | locus YDL101C, strain DUN1, active compounds read low 1.01 | locus YDL134C, strain PPH21, active compounds read low 1.02 | locus YDL185W, strain tfp1, active compounds read low 0.985 | locus YDL192W, strain arf1, active compounds read low 1 | locus YDR001C, strain nth1, active compounds read low 0.992 | locus YDR069C, strain doa4, active compounds read low 0.984 | locus YDR101C, strain arx1, active compounds read low 0.978 | locus YDR137W, strain rgp1, active compounds read low 0.982 | locus YDR150W, strain NUM1, active compounds read low 1.01 | locus YDR159W, strain sac3, active compounds read low 0.937 | locus YDR162C, strain NBP2, active compounds read low 1.01 | locus YDR195W, strain ref2 0.968 | locus YDR297W, strain sur2, active compounds read low 0.987 | locus YDR318W, strain mcm21, active compounds read low 0.995 | locus YDR334W, strain swr1, active compounds read low 0.99 | locus YDR335W, strain msn5, active compounds read low 0.987 | locus YDR388W, active compounds read low 0.987 | locus YDR392W, strain spt3, active compounds read low 0.929 | locus YDR502C, strain sam2, active compounds read low 0.989 | locus YEL003W, strain gim4, active compounds read low 0.986 | locus YEL037C, strain rad23, active compounds read low 0.978 | locus YEL061C, strain CIN8 (second series), active compounds read low 0.975 | locus YEL061C, strain CIN8, active compounds read low 1.01 | locus YER015W, strain faa2, active compounds read low 0.982 | locus YER016W, strain bim1, active compounds read low 0.98 | locus YER110C, active compounds read low 0.985 | locus YER111C, strain swi4, active compounds read low 0.988 | locus YER155C, strain BEM2 (second series), active compounds read low 1.02 | locus YER155C, strain BEM2, active compounds read low 1.01 | locus YER167W, strain BCK2, active compounds read low 1.01 | locus YFR010W, strain ubp6, active compounds read low 0.978 | locus YGL078C, strain dbp3, active compounds read low 0.984 | locus YGL086W, strain mad1, active compounds read low 0.992 | locus YGL167C, strain pmr1, active compounds read low 0.986 | locus YGL173C, strain kem1, active compounds read low 0.958 | locus YGL227W, strain vid30, active compounds read low 0.981 | locus YGL240W, strain doc1, active compounds read low 0.967 | locus YGL248W, strain PDE1, active compounds read low 1.03 | locus YGL253W, strain hxk2, active compounds read low 0.961 | locus YGR078C, strain PAC10, active compounds read low 1 | locus YGR135W, strain pre9, active compounds read low 0.988 | locus YGR229C, strain SMI1, active compounds read low 0.998 | locus YGR252W, strain gcn5, active compounds read low 1.03 | locus YHR013C, strain ard1, active compounds read low 1 | locus YHR027C, strain rpn1, active compounds read low 0.977 | locus YHR030C, strain SLT2, active compounds read low 1.01 | locus YHR079C, strain IRE1 (second series), active compounds read low 0.993 | locus YHR079C, strain IRE1, active compounds read low 0.994 | locus YHR094C, strain hxt1, active compounds read low 0.995 | locus YHR129C, strain ARP1, active compounds read low 1.01 | locus YHR142W, strain chs7, active compounds read low 0.998 | locus YHR200W, strain rpn10, active compounds read low 1 | locus YIL066C, strain RNR3, active compounds read low 1.01 | locus YIL073C, strain SPO22, active compounds read low 0.989 | locus YIL125W, strain kgd1, active compounds read low 1 | locus YIR030C, strain dcg1, active compounds read low 0.993 | locus YJL092W, strain hpr5, active compounds read low 0.985 | locus YJL095W, strain BCK1 (second series), active compounds read low 0.982 | locus YJL095W, strain BCK1, active compounds read low 1 and 0.989 | locus YJL115W, strain asf1, active compounds read low 0.993 | locus YJL129C, strain trk1, active compounds read low 0.981 | locus YJL134W, strain LCB3, active compounds read low 1.01 | locus YJL154C, strain vps35, active compounds read low 0.988 | locus YJL164C, strain tpk1, active compounds read low 1.02 | locus YJL166W, strain qcr8, active compounds read low 1.01 | locus YJL168C, strain set2, active compounds read low 0.992 | locus YJL187C, strain SWE1 (second series), active compounds read low 1.01 | locus YJL187C, strain SWE1, active compounds read low 0.993 | locus YJR043C, strain POL32, active compounds read low 0.986 | locus YJR066W, strain TOR1, active compounds read low 0.994
